Inconclusive results are not listed. Activity calls are given as the source filed them. The calls were made as follows, unless noted: active = hit-call score of the fitted dose curve at least 0.9, where 1 is the maximum; inactive = score below 0.9.
Key:
[1] = biological target: Nuclear respiratory factor 1 (Homo sapiens) (UniProt Q16656); experiment: ATG_NRF1_CIS: Attagene CIS-FACTORIAL HepG2 Assay for human Nuclear Respiratory Factor 1 (NRF1) Orphan Gene (AID 2282987); conditions: HepG2 NRF1 cis-element reporter, Attagene multiplex; actives raise or lower the signal
Nuclear respiratory factor 1 (Homo sapiens), sequence (Q16656 whole entry, looked up): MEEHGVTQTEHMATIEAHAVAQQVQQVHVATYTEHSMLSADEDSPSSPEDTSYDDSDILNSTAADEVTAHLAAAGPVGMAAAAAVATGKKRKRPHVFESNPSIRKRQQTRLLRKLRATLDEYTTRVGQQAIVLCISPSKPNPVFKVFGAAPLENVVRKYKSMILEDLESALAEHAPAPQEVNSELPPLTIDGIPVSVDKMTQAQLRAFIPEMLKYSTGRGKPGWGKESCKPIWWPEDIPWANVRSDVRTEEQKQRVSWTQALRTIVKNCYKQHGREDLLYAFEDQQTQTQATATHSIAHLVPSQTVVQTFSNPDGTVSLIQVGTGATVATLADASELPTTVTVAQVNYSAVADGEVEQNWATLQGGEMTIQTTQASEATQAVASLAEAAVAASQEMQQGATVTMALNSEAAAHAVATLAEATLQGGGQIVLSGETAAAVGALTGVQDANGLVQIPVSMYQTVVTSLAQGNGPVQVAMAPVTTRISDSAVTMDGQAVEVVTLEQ
In short: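 HepG2 cells transiently transfected with multiple reporter transcription units under cis-regulatory promoter control, so endogenous transcription-factor activity is read. After 24 h compound exposure, reporter mRNA quantified by RT-PCR, fluorescent labelling, HpaI digestion and capillary electrophoresis; bidirectional fitting versus DMSO.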

[2] = ATG_NF_kB_CIS: Attagene CIS-FACTORIAL HepG2 Assay for human Nuclear Factor Kappa B (NF-kB) (AID 2282991); conditions: HepG2 Attagene cis-factorial NF-kB reporter mRNA; actives raise or lower the signal
In short: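 HepG2 cells transiently transfected with multiplexed cis-element reporter units measuring endogenous transcription factor activity; reporter mRNA read 24 h after dosing by RT-PCR, fluorescent labelling, HpaI digestion and capillary electrophoresis. Bidirectional fit against DMSO baseline.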

[3] = ATG_NRF2_ARE_CIS: Attagene CIS-FACTORIAL HepG2 Assay for human Nuclear Factor Erythroid 2 Related Factor 2 (NFR2) response to Antioxidant Response Elements (ARE) (AID 2282992); conditions: HepG2 Attagene ARE/NRF2 reporter, transcription factor activity; actives raise or lower the signal;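 as to AC50: reporter mRNA level measured by RT-PCR and capillary electrophoresis fluorescence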
In short: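 Transient MRTU transfection of HepG2; 24 h compound exposure; TriZol RNA, RT with oligo(dT), PCR, 6-FAM primer extension, HpaI cut, CE. Bidirectional fit vs DMSO.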

[4] = ATG_Oct_MLP_CIS: Attagene CIS-FACTORIAL HepG2 Assay for human Octamer-Binding Transcription Factor (Oct) (AID 2282993); conditions: HepG2 Attagene cis-factorial Oct reporter, mRNA; actives raise or lower the signal
In short: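 HepG2 cells transiently transfected with cis-promoter-driven multiplexed reporter transcription units, dosed for 24 h. Reporter mRNA quantified by RT-PCR, fluorescent labelling, HpaI digestion and capillary electrophoresis; bidirectional fits versus DMSO baseline.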

[5] = BSK_3C_TissueFactor: BioMAP Diversity Plus: 3C Assay for Tissue Factor Biomarker Activity (AID 2282997); conditions: BioMAP 3C HUVEC, tissue factor biomarker readout; actives raise or lower the signal
In short: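 Values derive from bidirectional curve fitting against DMSO of Tissue Factor ELISA signals, taken 24 h after dosing primary human umbilical vein endothelial cells.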

[6] = BSK_3C_uPAR: BioMAP Diversity Plus: 3C Assay for Urokinase-type plasminogen activator receptor (uPAR) Biomarker Activity (AID 2282998); conditions: BioMAP 3C HUVEC, uPAR biomarker ELISA; actives raise or lower the signal
In short: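 Human umbilical vein endothelial primary cells were exposed to test chemical for 24 h. Cell-surface uPAR was then quantified by ELISA, and responses were fitted bidirectionally against DMSO as negative control and baseline.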

[7] = BSK_3C_VCAM1: BioMAP Diversity Plus: 3C Assay for Vascular cell adhesion molecule 1 (VCAM1) Biomarker Activity (AID 2282999); conditions: BioMAP 3C HUVEC, VCAM1 ELISA, cytokine-stimulated; actives raise or lower the signal
In short: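 Human umbilical vein endothelial cells were dosed with compound for 24 h, after which cell-surface VCAM-1 was quantified by ELISA. Bidirectional curve fitting used DMSO as negative control and activity baseline.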

[8] = BSK_4H_Eotaxin3: BioMAP Diversity Plus: 4H Assay for Eotaxin 3 Biomarker Activity (AID 2283000); conditions: primary human endothelial cells (HUVEC); actives raise or lower the signal;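 also: CCL26 protein level quantified by ELISA in parallel with SRB cytotoxicity check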
In short: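 Endothelial primary cells (human umbilical vein) exposed to compound for 24 h. ELISA detection of Eotaxin-3.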

[9] = biological target: human Peroxisome Proliferator-activated Receptor delta (PPARd), PPARD (gene 5467) (UniProt Q03181); experiment: ATG_PPARd_TRANS: Attagene TRANS-FACTORIAL HepG2 Assay for human Peroxisome Proliferator-activated Receptor delta (PPARd) (AID 2283002; active = hit-call score of the fitted dose curve at least 0.9, where 1 is the maximum)
human Peroxisome Proliferator-activated Receptor delta (PPARd), PPARD (gene 5467), sequence (Q03181 whole entry, looked up, the tested form may be a part): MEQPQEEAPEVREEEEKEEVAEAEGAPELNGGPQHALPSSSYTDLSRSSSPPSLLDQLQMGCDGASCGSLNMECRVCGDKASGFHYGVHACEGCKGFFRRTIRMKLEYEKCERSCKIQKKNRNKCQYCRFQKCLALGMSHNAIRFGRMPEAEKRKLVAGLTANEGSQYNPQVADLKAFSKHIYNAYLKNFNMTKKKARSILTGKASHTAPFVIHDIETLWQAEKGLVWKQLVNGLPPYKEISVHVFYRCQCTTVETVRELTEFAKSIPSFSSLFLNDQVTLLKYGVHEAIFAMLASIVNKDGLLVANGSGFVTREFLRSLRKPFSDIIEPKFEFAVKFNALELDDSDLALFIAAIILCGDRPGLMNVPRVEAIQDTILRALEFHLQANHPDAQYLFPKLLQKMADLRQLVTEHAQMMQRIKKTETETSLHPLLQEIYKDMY
In short: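 HepG2 cells transiently transfected with multiplexed GAL4-UAS reporter units and exogenous chimeric NR-Gal4 proteins; 24 h compound exposure. Reporter mRNA measured by RT-PCR, 6-FAM labelling, HpaI digestion and capillary electrophoresis; gain of signal versus DMSO.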

[10] = biological target: human Retinoic Acid Receptor beta (RARb), RARB (gene 5915) (UniProt P10826); experiment: ATG_RARb_TRANS: Attagene TRANS-FACTORIAL HepG2 Assay for human Retinoic Acid Receptor beta (AID 2283004; active = hit-call score of the fitted dose curve at least 0.9, where 1 is the maximum)
human Retinoic Acid Receptor beta (RARb), RARB (gene 5915), sequence (P10826 whole entry, looked up, the tested form may be a part): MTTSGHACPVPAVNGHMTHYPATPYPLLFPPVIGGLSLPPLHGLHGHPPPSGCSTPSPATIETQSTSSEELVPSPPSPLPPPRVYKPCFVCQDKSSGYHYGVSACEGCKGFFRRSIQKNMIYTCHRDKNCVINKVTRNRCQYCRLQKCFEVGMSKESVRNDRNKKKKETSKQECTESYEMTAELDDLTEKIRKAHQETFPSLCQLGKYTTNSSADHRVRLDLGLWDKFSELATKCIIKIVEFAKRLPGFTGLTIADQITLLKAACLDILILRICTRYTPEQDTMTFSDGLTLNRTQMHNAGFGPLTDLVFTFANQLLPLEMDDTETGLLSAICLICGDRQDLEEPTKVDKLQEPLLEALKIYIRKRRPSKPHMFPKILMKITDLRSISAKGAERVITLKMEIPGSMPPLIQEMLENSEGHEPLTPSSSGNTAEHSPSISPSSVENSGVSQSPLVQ
In short: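 HepG2, transient MRTU transfection, NR–Gal4 chimera, 24 h treatment; RT-PCR plus CE fluorescence detection of reporter mRNA; gain of signal vs DMSO.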

[11] = BSK_3C_Proliferation: Cell Proliferation Assessment in the BioMAP Diversity Plus: 3C Assay (AID 2283006); conditions: primary human endothelial cells (HUVEC)
In short: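 Read-out is total protein by SRB absorbance at 560 nm, taken as a proxy for relative cell number. Primary human umbilical vein endothelium cultured below confluence was dosed for 48 h, TCA-fixed and SRB-stained; curves were fitted bidirectionally versus DMSO.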

[12] = biological target: Nuclear receptor subfamily 1 group I member 2 (Homo sapiens) (UniProt O75469); experiment: ATG_PXR_TRANS: Attagene TRANS-FACTORIAL HepG2 Assay for human Pregnane X Receptor (PXR) (AID 2283008; active = hit-call score of the fitted dose curve at least 0.9, where 1 is the maximum)
Nuclear receptor subfamily 1 group I member 2 (Homo sapiens), sequence (O75469 whole entry, looked up, the tested form may be a part): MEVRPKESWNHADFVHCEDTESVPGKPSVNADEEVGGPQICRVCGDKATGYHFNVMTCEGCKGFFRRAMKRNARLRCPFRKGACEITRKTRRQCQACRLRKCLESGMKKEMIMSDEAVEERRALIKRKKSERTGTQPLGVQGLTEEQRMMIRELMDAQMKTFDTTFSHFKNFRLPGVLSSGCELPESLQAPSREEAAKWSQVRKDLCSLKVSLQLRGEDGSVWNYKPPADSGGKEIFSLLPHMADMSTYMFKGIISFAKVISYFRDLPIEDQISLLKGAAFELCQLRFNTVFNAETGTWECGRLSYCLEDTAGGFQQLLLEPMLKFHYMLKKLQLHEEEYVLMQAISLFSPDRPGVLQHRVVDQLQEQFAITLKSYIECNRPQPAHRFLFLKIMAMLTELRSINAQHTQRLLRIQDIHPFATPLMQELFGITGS
In short: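 Read-out is fluorescence of labelled reporter cDNA fragments separated by capillary electrophoresis after RT-PCR and HpaI digestion. Source: HepG2 cells carrying PXR-GAL4/UAS reporter constructs, treated 24 h; activity fitted upward relative to DMSO.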

[13] = biological target: human Retinoic Acid Receptor gamma (RARg), RARG (gene 5916) (UniProt P13631); experiment: ATG_RARg_TRANS: Attagene TRANS-FACTORIAL HepG2 Assay for human Retinoic Acid Receptor gamma (RARg) (AID 2283009; active = hit-call score of the fitted dose curve at least 0.9, where 1 is the maximum)
human Retinoic Acid Receptor gamma (RARg), RARG (gene 5916), sequence (P13631 whole entry, looked up): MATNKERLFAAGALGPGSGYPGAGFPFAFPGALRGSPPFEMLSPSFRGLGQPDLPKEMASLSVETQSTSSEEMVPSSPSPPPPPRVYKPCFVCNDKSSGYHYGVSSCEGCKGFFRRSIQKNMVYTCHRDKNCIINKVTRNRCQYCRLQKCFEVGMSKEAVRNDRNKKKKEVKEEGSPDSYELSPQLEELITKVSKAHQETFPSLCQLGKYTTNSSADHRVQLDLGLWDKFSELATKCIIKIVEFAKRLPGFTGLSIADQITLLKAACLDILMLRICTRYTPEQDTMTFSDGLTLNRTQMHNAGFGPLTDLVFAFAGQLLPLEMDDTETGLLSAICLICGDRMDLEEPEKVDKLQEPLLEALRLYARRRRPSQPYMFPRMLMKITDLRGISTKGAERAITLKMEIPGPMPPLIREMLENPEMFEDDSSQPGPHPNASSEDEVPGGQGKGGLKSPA
In short: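 Transient transfection of HepG2 with multi-reporter constructs, then 24 h chemical treatment. Total RNA isolated, reverse-transcribed, PCR-amplified, fluorescently labelled and resolved by capillary electrophoresis; activity scored as mRNA induction versus DMSO.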

[14] = biological target: Myc proto-oncogene protein (Homo sapiens) (UniProt P01106); experiment: ATG_Myc_CIS: Attagene CIS-FACTORIAL HepG2 Assay for human Myelocytomatosis (Myc) Proto-Oncogene Transcription Factor (AID 2282990); conditions: HepG2, Attagene cis-reporter transcription factor activity; actives raise or lower the signal
Myc proto-oncogene protein (Homo sapiens), sequence (P01106 whole entry, looked up): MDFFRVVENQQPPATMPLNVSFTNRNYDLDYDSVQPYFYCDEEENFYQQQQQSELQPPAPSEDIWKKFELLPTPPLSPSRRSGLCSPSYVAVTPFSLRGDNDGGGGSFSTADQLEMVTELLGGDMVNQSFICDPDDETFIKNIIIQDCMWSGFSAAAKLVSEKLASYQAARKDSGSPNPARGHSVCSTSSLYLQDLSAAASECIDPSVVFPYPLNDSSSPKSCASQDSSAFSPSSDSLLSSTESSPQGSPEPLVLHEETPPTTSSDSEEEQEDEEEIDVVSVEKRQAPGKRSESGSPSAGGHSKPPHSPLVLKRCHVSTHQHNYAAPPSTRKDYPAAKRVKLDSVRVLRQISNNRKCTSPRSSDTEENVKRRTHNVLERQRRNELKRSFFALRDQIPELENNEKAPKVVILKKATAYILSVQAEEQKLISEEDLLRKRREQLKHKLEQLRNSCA
In short: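 HepG2 cells transiently transfected with multiple cis-promoter-driven reporter transcription units, so endogenous TF activity is read. After 24 h compound exposure, reporter mRNA was quantified by RT-PCR, 6-FAM labelling, HpaI digestion and capillary electrophoresis; bidirectional fit versus DMSO.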

[15] = biological target: Cellular tumor antigen p53 (Homo sapiens) (UniProt P04637); experiment: ATG_p53_CIS: Attagene CIS-FACTORIAL HepG2 Assay for human p53 Transcription Factor (AID 2282994); conditions: HepG2 p53 cis-element reporter, Attagene mRNA; actives raise or lower the signal
Cellular tumor antigen p53 (Homo sapiens), sequence (P04637 whole entry, looked up): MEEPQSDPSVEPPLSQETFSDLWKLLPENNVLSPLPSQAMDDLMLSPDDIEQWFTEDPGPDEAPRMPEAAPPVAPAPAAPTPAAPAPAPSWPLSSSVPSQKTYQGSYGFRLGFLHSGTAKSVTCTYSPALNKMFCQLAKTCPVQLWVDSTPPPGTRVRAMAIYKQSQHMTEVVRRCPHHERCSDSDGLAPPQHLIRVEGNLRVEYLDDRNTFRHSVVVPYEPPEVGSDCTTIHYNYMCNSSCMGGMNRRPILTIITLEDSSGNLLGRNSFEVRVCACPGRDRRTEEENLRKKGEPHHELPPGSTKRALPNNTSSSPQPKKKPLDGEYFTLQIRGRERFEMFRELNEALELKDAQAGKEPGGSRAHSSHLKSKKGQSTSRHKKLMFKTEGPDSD
In short: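 HepG2, transient MRTU transfection (cis promoter elements, endogenous TFs); 24 h dosing; RNA isolation, RT-PCR, 6-FAM primer extension, HpaI digest, CE fluorescence; bidirectional fit vs DMSO.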

[16] = biological target: human Peroxisome Proliferator-activated Receptor alpha (PPARa), PPARA (gene 5465) (UniProt Q07869); experiment: ATG_PPARa_TRANS: Attagene TRANS-FACTORIAL HepG2 Assay for human Peroxisome Proliferator-activated Receptor alpha (PPARa) (AID 2283001; active = hit-call score of the fitted dose curve at least 0.9, where 1 is the maximum;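 as to AC50: potency for gain of reporter signal over DMSO so agonist or activator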)
human Peroxisome Proliferator-activated Receptor alpha (PPARa), PPARA (gene 5465), sequence (Q07869 whole entry, looked up, the tested form may be a part): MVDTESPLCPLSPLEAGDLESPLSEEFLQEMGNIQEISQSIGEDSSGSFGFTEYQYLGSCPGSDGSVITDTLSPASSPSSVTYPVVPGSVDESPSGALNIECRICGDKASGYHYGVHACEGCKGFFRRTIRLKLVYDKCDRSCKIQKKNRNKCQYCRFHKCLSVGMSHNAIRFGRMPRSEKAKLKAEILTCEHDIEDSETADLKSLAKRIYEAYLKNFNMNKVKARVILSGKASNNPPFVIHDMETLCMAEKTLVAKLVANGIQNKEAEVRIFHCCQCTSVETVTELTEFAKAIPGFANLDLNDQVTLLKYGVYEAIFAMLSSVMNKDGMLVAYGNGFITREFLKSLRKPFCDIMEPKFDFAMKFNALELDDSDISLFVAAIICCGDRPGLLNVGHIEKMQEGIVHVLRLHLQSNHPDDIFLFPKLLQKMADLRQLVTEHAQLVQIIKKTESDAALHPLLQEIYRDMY
In short: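 Gain-of-signal endpoint: reporter mRNA induction relative to DMSO, detected by fluorescent RT-PCR and capillary electrophoresis. HepG2 cells transiently carried GAL4-UAS-driven reporter units plus NR-Gal4 fusion; exposure lasted 24 h.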

[17] = biological target: Retinoic acid receptor alpha (Homo sapiens) (UniProt P10276); experiment: ATG_RARa_TRANS: Attagene TRANS-FACTORIAL HepG2 Assay for human Retinoic Acid Receptor alpha (RARa) (AID 2283005; active = hit-call score of the fitted dose curve at least 0.9, where 1 is the maximum)
Retinoic acid receptor alpha (Homo sapiens), sequence (P10276 whole entry, looked up, the tested form may be a part): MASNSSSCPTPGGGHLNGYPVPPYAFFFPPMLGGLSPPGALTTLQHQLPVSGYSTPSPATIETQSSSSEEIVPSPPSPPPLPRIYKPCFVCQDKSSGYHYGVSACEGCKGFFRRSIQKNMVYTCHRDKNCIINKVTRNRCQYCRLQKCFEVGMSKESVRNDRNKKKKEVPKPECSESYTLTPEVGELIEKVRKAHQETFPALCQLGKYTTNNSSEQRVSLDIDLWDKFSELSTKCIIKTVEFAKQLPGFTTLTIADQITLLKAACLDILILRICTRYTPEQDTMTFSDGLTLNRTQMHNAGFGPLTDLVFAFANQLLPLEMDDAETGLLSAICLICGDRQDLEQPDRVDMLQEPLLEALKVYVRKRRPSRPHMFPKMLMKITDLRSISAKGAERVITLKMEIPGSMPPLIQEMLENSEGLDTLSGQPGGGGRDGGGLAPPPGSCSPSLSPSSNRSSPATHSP
In short: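 HepG2 cells transiently transfected with multiple reporter units expressing chimeric RARα-GAL4 fusion, with GAL4-UAS-driven reporters. After 24 h compound exposure, reporter mRNA induction quantified by RT-PCR and capillary electrophoresis with fluorescent labeling; gain-of-signal fitted relative to DMSO control.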

[18] = biological target: Peroxisome proliferator-activated receptor gamma (Homo sapiens) (UniProt P37231); experiment: ATG_PPARg_TRANS: Attagene TRANS-FACTORIAL HepG2 Assay for human Peroxisome Proliferator-activated Receptor-gamma (PPARg) (AID 2283007; active = hit-call score of the fitted dose curve at least 0.9, where 1 is the maximum)
Peroxisome proliferator-activated receptor gamma (Homo sapiens), sequence (P37231 whole entry, looked up, the tested form may be a part): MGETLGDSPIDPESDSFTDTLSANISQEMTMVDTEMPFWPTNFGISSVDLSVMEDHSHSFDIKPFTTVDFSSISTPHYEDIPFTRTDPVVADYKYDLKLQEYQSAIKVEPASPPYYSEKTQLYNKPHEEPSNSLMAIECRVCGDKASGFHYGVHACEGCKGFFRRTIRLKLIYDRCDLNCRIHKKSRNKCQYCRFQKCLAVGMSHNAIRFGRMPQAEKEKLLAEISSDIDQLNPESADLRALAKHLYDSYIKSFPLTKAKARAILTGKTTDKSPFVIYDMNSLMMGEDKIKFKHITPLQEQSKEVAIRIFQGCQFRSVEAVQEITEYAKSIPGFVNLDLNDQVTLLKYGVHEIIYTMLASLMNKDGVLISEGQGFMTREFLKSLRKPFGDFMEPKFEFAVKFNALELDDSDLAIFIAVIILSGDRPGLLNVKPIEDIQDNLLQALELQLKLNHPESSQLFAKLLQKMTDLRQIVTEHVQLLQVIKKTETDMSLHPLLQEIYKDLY
In short: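 HepG2 cells transiently transfected with multiplexed GAL4-UAS reporter units and exogenous chimeric NR-Gal4 proteins; reporter mRNA quantified after 24 h compound exposure by RT-PCR, fluorescent labelling, HpaI digestion and capillary electrophoresis; gain-of-signal fitted versus DMSO baseline.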

[19] = read-out: Intercellular Adhesion Molecule 1 (ICAM1), ICAM1 (gene 3383); experiment: BSK_3C_ICAM1: BioMAP Diversity Plus: 3C Assay for Intercellular Adhesion Molecule 1 (ICAM1) Biomarker Activity (AID 2283003); conditions: primary human endothelial cells (HUVEC); actives raise or lower the signal
In short: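 ICAM-1 levels measured by ELISA after HUVEC cultures in the 3C system had been dosed for 24 h. Gain or loss of signal relative to DMSO was fitted in both directions.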

Measured: AC50

CC(C)C(=O)OCCc1ccccc1
inactive: [1] | [2] | [3] | [4] | [5] | [6] | [7] | [8] | [9] | [10] | [11] | [12] | [13]

CC(=O)OC(C)c1ccccc1 (centres undefined)
inactive: [1] | [14] | [2] | [3] | [4] | [15] | [10]

O=S(=O)(O)c1ccc(N=Nc2c(O)ccc3ccccc23)cc1
inactive: [1] | [4] | [15] | [16] | [10] | [17] | [18] | [13]
active: [3] 34.1 µM

O=C(Cl)c1ccc(C(=O)Cl)cc1
inactive: [1] | [3] | [4] | [15] | [10] | [12] | [13]

C=CCCCCCCCCOC(C)=O
inactive: [1] | [14] | [3] | [4] | [16] | [18] | [12]

Cc1ccc(C)c(OCCCC(C)(C)C(=O)O)c1
active: [16] 37.4 µM | [12] 20.7 µM
inactive: [1] | [14] | [2] | [3] | [4] | [9] | [10] | [13]

CC(C)CO
inactive: [1] | [14] | [2] | [3] | [4] | [10] | [17]

CCCCCCOC(=O)CCCCC(=O)OCCCCCC
inactive: [1] | [14] | [2] | [3] | [4] | [15] | [5] | [6] | [7] | [8] | [16] | [19] | [10] | [17] | [11] | [18] | [12] | [13]

CC1CCC(=O)C1=O (centres undefined)
inactive: [1] | [14] | [3] | [4] | [10] | [18] | [12]

CCCC(C)C(=O)OCC (centres undefined)
inactive: [1] | [14] | [2] | [3] | [4] | [15] | [5] | [6] | [7] | [8] | [19] | [10] | [11] | [13]

CCCC1CCCC(=O)O1 (centres undefined)
active: [18] 23.4 µM
inactive: [1] | [14] | [2] | [3] | [4] | [15] | [16] | [9] | [10] | [12]

O=C(Nc1ccccc1)c1cc(Cl)ccc1O
active: [3] 2.35 µM | [4] 15.1 µM | [18] 13 µM
inactive: [1] | [14] | [2] | [15] | [16] | [10] | [17] | [12] | [13]

CC(=O)OC1CCCCC1
inactive: [1] | [14] | [2] | [3] | [4] | [15] | [9] | [17] | [12] | [13]

CCN1CN(CC)CN(CC)C1
inactive: [1] | [14] | [2] | [3] | [15] | [5] | [6] | [7] | [8] | [9] | [11] | [18] | [12]
active: [4] 159 µM

CC(C)(O)Cc1ccccc1
inactive: [1] | [14] | [2] | [3] | [4] | [15] | [9] | [10] | [17] | [12]

CCCCCCCC(=O)OCC
inactive: [1] | [14] | [2] | [3] | [4] | [15] | [16] | [18] | [12] | [13]

CC(=O)c1ccccc1O
inactive: [1] | [14] | [2] | [3] | [4] | [15] | [16] | [18] | [12]

CC1=C(O)C(=O)C(C)O1 (centres undefined)
inactive: [1] | [2] | [3] | [4] | [15] | [9] | [10] | [17] | [13]

Source: PubChem BioAssay (EPA / NIEHS)
